Test results taken from PubChem BioAssay (NCATS).
Several values for one entry are separate records, joined by “and”; a condition that tells them apart may be missing. Equal values may be shown once. Results filed as inconclusive are left out. Entries that show only a call come without a potency. Activity calls are given as the source filed them. Calls follow the shape of the dose curve; as a rule, active = well fitted curve in the direction sought with a large enough effect; inconclusive = small, poorly fitted or top-dose-only effect, or another doubt; inactive = no such curve, though single readings can be large; an effect the other way counts as inactive or inconclusive.

Experiments:
[1] = P-glycoprotein substrates identified in KB-8-5-11 adenocarcinoma cell line, qHTS therapeutic library screen (AID 1346987); also: nearly all actives have a fitted effect of over 65% in size
Method in brief: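 Compounds are pinned in dose-response onto KB-8-5-11 cells (500 cells/well, colchicine-free medium) and left 72 h at 37 degree C. CellTiter-Glo luminescence then yields AC50 values.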

[2] = qHTS of pediatric cancer cell lines to identify multiple opportunities for drug repurposing: Primary screen for SJ-GBM2 cells (AID 1347091)
Method in brief: (§1)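 Eight- or eleven-point concentration series, 48 h treatment at 37 degrees C in growth media; readout CellTiter-Glo luminescence. Potency and efficacy were taken from the concentration-response curves.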

[3] = qHTS of pediatric cancer cell lines to identify multiple opportunities for drug repurposing: Primary screen for NB-EBc1 cells (AID 1347095)
Method in brief: (§2)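 Luminescence from CellTiter-Glo served as readout of metabolically active cells after 48 h compound exposure. Titrations: MIPE 11-point, from 0.78 nM; NPC 8-point, from 0.59 nM (final). Concentration-response curves came straight from the primary screen.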

[4] = qHTS of pediatric cancer cell lines to identify multiple opportunities for drug repurposing: Primary screen for U-2 OS cells (AID 1347096); also: nearly all actives have a fitted effect of over 50% in size
Method in brief: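 Cells (500-1,000/well) in growth media were settled 5 h at 37 degrees C, then given compounds for 48 h. Viability was read as CellTiter-Glo luminescence. Primary runs used MIPE at 11 points (0.78 nM-46 µM) and NPC at 8 points (0.59 nM-46 µM); follow-ups used 11 points.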

[5] = qHTS of pediatric cancer cell lines to identify multiple opportunities for drug repurposing: Primary screen for TC32 cells (AID 1347089); also: nearly all actives have a fitted effect of over 60% in size
Method in brief: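 In the primary qHTS, MIPE compounds were tested at 11 concentrations (0.78 nM to 46 µM) and NPC compounds at 8 (0.59 nM to 46 µM) on TC32 cells for 48 h. CellTiter-Glo luminescence gave viability.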

[6] = qHTS of pediatric cancer cell lines to identify multiple opportunities for drug repurposing: Primary screen for DAOY cells (AID 1347090); also: nearly all actives have a fitted effect of over 55% in size
Method in brief: as §1

[7] = qHTS of pediatric cancer cell lines to identify multiple opportunities for drug repurposing: Primary screen for BT-37 cells (AID 1347094)
Method in brief: as §2

[8] = qHTS of pediatric cancer cell lines to identify multiple opportunities for drug repurposing: Primary screen for SK-N-MC cells (AID 1347093)
Method in brief: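 Metabolically active cells were quantified by ATP-dependent luminescence (CellTiter-Glo, 15 min at room temperature) following 48 h treatment. Cells had been plated at 500-1,000 per well and settled for 5 h beforehand.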

[9] = qHTS of pediatric cancer cell lines to identify multiple opportunities for drug repurposing: Primary screen for Saos-2 cells (AID 1347097); also: nearly all actives have a fitted effect of over 40% in size
Method in brief: as §2

[10] = qHTS of pediatric cancer cell lines to identify multiple opportunities for drug repurposing: Primary screen for SK-N-SH cells (AID 1347098); also: nearly all actives have a fitted effect of over 65% in size
Method in brief: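 Cells (500-1,000/well) rested 5 h, then received compounds for 48 h; metabolically active cells were measured by CellTiter-Glo luminescence. Final concentrations spanned up to 46 µM (MIPE, 11-point) or 0.59 nM-46 µM (NPC, 8-point) in primary screens, 11-point in follow-ups.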

[11] = qHTS of pediatric cancer cell lines to identify multiple opportunities for drug repurposing: Primary screen for A673 cells (AID 1347092); also: nearly all actives have a fitted effect of over 45% in size
Method in brief: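 48 h compound exposure, A673, 500-1,000 cells/well, 37 degrees C/5% CO2. MIPE: 11-point, 0.78 nM-46 µM; NPC: 8-point, 0.59 nM-46 µM (final). Readout CellTiter-Glo luminescence after 15 min RT.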

[12] = NS1 protein of Zika virus - qHTS assay to identify small molecule inhibitors in human HEK 293 cells (AID 1347053); also: nearly all actives have a fitted effect of over 55% in size
Method in brief: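 TR-FRET signal from two anti-ZIKV NS1 antibodies quantified NS1 in HEK 293 cells 24 h after MR766 infection at MOI = 0.5; compounds were added 1 h before virus. Uninfected cells and infected cells defined the NS1 normalization range.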
Potency is read from the fitted curve at half-maximal effect.

## CNC(=O)[C@H](Cc1ccccc1)NC(=O)[C@H](CC(C)C)[C@H](CSc1cccs1)C(=O)NO
[1]
  Potency: inactive
[2]
  Potency: inactive
[3]
  Potency: inactive
[4]
  Potency: inactive

## COc1ccc(C=CC(=O)Nc2ccccc2C(=O)O)cc1OC
[1]
  Potency: inactive
[5]
  Potency: inactive
[6]
  Potency: inactive
[2]
  Potency: inactive
[7]
  Potency: inactive
[3]
  Potency: inactive

## FC(F)(F)c1ccc(C=Cc2nc(COc3ccc(CCCCn4ccnn4)cc3)co2)cc1
[1]
  Potency: inactive
[5]
  Potency: 6.58 µM (active)
[6]
  Potency: 0.0187 µM (active)
[8]
  Potency: 0.0093 µM (active)
[7]
  Potency: 0.0109 µM (active)
[4]
  Potency: inactive
[9]
  Potency: 0.0332 µM (active)

## CCC(c1ccc(O)cc1)C(CC)c1ccc(O)cc1 (configuration not stated)
[1]
  Potency: inactive
[5]
  Potency: inactive
[6]
  Potency: 0.59 µM (active)
[2]
  Potency: inactive
[8]
  Potency: 1.05 µM (active)
[10]
  Potency: inactive

## C[C@@H](O[C@H]1OCCN(Cc2n[nH]c(=O)[nH]2)[C@@H]1c1ccc(F)cc1)c1cc(C(F)(F)F)cc(C(F)(F)F)c1
[1]
  Potency: 20.9 µM (active)
[5]
  Potency: inactive
[2]
  Potency: 23.5 µM (active)
[7]
  Potency: 27.3 µM (active)
[3]
  Potency: 23.5 µM (active)
[4]
  Potency: inactive
[9]
  Potency: 26.4 µM (active)

## CCNC(=O)[C@H]1O[C@@H](n2cnc3c(N)nc(NCCc4ccc(CCC(=O)O)cc4)nc32)[C@H](O)[C@H]1O
[1]
  Potency: inactive
[5]
  Potency: inactive
[6]
  Potency: inactive
[2]
  Potency: inactive
[8]
  Potency: inactive
[7]
  Potency: inactive
[3]
  Potency: inactive
[4]
  Potency: inactive
[10]
  Potency: inactive

## CC(=O)Nc1cccc(-n2c(=O)n(C3CC3)c(=O)c3c(Nc4ccc(I)cc4F)n(C)c(=O)c(C)c32)c1
[1]
  Potency: inactive
[5]
  Potency: inactive
[2]
  Potency: inactive
[8]
  Potency: 7.43 µM (active)
[7]
  Potency: inactive
[10]
  Potency: 3.41 µM (active)

## COc1cc2nccc(Oc3ccc(NC(=O)Nc4cc(C)on4)c(Cl)c3)c2cc1OC
[1]
  Potency: 11.8 µM (active) and 13 µM (active)
[6]
  Potency: 5.9 µM (active)
[2]
  Potency: 14.8 µM (active)
[7]
  Potency: 24.3 µM (active)
[3]
  Potency: 13.2 µM (active)
[4]
  Potency: 18.7 µM (active)
[9]
  Potency: 14.8 µM (active)
[10]
  Potency: 19.2 µM (active)

## CC(C)(C)c1[nH]cnc1C=c1[nH]c(=O)c(=Cc2ccccc2)[nH]c1=O
[1]
  Potency: 0.0024 µM (active)
[5]
  Potency: 0.0068 µM (active)
[11]
  Potency: 0.001 µM (active)
[8]
  Potency: 0.001 µM (active)
[3]
  Potency: 0.001 µM (active)
[4]
  Potency: 42.9 µM (active)
[9]
  Potency: 0.136 µM (active)

## NC[C@H]1O[C@H](O[C@@H]2[C@@H](O)[C@@H](O[C@H]3O[C@H](CO)[C@@H](O)[C@H](N)[C@@H]3O)[C@H](N)C[C@@H]2N)[C@H](O)[C@@H](O)[C@H]1O
[1]
  Potency: inactive
[5]
  Potency: inactive
[6]
  Potency: inactive
[11]
  Potency: inactive
[7]
  Potency: inactive
[3]
  Potency: inactive
[9]
  Potency: inactive

## CCCCCCCCCCCCCC(=O)N[C@H](CO)[C@H](O)c1ccc([N+](=O)[O-])cc1
[1]
  Potency: inactive
[5]
  Potency: inactive
[6]
  Potency: inactive
[8]
  Potency: 18.7 µM (active)
[7]
  Potency: 13.7 µM (active)
[4]
  Potency: inactive
[9]
  Potency: 18.7 µM (active)

## CCC(=C(CC)c1ccc(O)cc1)c1ccc(O)cc1
[1]
  Potency: inactive
[5]
  Potency: inactive
[11]
  Potency: 18.7 µM (active)
[8]
  Potency: 4.18 µM (active)
[7]
  Potency: 21.7 µM (active)
[3]
  Potency: 5.9 µM (active)
[4]
  Potency: inactive
[10]
  Potency: 7.64 µM (active)

## N#Cc1ccc(Oc2ccc3c(c2)COB3O)cc1
[1]
  Potency: inactive
[5]
  Potency: inactive
[6]
  Potency: inactive
[8]
  Potency: 14.8 µM (active)
[4]
  Potency: inactive
[9]
  Potency: inactive

## NC(=O)c1ncn([C@@H]2O[C@H](CO)[C@@H](O)[C@@H]2O)n1
[1]
  Potency: inactive
[5]
  Potency: inactive
[6]
  Potency: inactive
[2]
  Potency: inactive
[11]
  Potency: inactive
[7]
  Potency: inactive
[4]
  Potency: inactive
[9]
  Potency: inactive
[10]
  Potency: inactive

## NC(=O)c1noc([C@H](CCCC2CCCCC2)CC(=O)NO)n1
[12]
  Potency: 13.2 µM (active)
[5]
  Potency: inactive
[6]
  Potency: 14.8 µM (active)
[2]
  Potency: 18.7 µM (active)
[11]
  Potency: 9.35 µM (active)
[8]
  Potency: 7.43 µM (active)
[7]
  Potency: 21.7 µM (active)
[3]
  Potency: 20.9 µM (active)
[4]
  Potency: inactive

## Cc1ccc(C(=O)N(CCCN)[C@@H](c2oc3cc(Cl)ccc3c(=O)c2Cc2ccccc2)C(C)C)cc1
[1]
  Potency: 0.0833 µM (active)
[6]
  Potency: 0.001 µM (active)
[2]
  Potency: 0.001 µM (active)
[8]
  Potency: 23.5 µM (active)
[7]
  Potency: 0.001 µM (active)
[3]
  Potency: 0.001 µM (active)
[9]
  Potency: 0.001 µM (active)

## Cc1cccc(-c2[nH]c(C(C)(C)C)nc2-c2ccc3c(c2)OCO3)n1
[1]
  Potency: 10.3 µM (active)
[5]
  Potency: 8.29 µM (active)
[2]
  Potency: 4.69 µM (active)
[11]
  Potency: 4.69 µM (active)
[8]
  Potency: 2.96 µM (active)
[7]
  Potency: 6.11 µM (active)
[9]
  Potency: 0.418 µM (active)
[10]
  Potency: 30.4 µM (active)

## C=CC(=O)Nc1cccc(Sc2nc(Nc3ccc(N4CCN(C)CC4)cc3)ncc2Cl)c1
[1]
  Potency: 23.1 µM (active)
[6]
  Potency: 2.35 µM (active)
[11]
  Potency: 1.48 µM (active)
[8]
  Potency: 2.64 µM (active)
[3]
  Potency: 9.35 µM (active)
[10]
  Potency: 27.1 µM (active)

## Oc1ccc(C=Cc2cc(O)cc(O)c2)cc1
[1]
  Potency: inactive
[5]
  Potency: inactive
[8]
  Potency: 11.8 µM (active)
[7]
  Potency: 21.7 µM (active)
[4]
  Potency: inactive
[9]
  Potency: 29.6 µM (active)

## O=C(O)c1ccc(O)c2ncc(N3CCOCC3)cc12
[1]
  Potency: inactive
[8]
  Potency: 18.7 µM (active)
[3]
  Potency: 20.9 µM (active)
[9]
  Potency: 23.5 µM (active)
[10]
  Potency: 30.4 µM (active)

## C=CC[N+]1([C@H]2C[C@H]3[C@@H]4CC[C@H]5C[C@H](O)[C@@H](N6CCOCC6)C[C@]5(C)[C@@H]4CC[C@]3(C)[C@H]2OC(C)=O)CCCC1
[1]
  Potency: inactive
[5]
  Potency: inactive
[6]
  Potency: inactive
[2]
  Potency: inactive
[8]
  Potency: inactive
[7]
  Potency: inactive
[3]
  Potency: inactive
[4]
  Potency: inactive
[9]
  Potency: inactive
[10]
  Potency: inactive

## Cc1nc(C(=O)NCC(=O)O)c(O)c2ccc(Oc3ccccc3)cc12
[1]
  Potency: inactive
[5]
  Potency: inactive
[6]
  Potency: inactive
[11]
  Potency: inactive
[7]
  Potency: inactive
[4]
  Potency: inactive
[10]
  Potency: inactive

## CN1N=C(N)c2cn([C@@H]3O[C@H](COP(=O)(O)O)[C@@H](O)[C@@H]3O)c3ncnc1c23
[1]
  Potency: 0.833 µM (active)
[6]
  Potency: 14.8 µM (active)
[2]
  Potency: 7.43 µM (active)
[11]
  Potency: 3.72 µM (active)
[8]
  Potency: 0.0042 µM (active)
[3]
  Potency: 1.66 µM (active)
[9]
  Potency: 2.09 µM (active)
[10]
  Potency: 21.5 µM (active)

## O=C1C(CCC(O)c2ccc(F)cc2)C(c2ccc(O)cc2)N1c1ccc(F)cc1 (configuration not stated)
[1]
  Potency: inactive
[5]
  Potency: inactive
[6]
  Potency: inactive
[11]
  Potency: inactive
[8]
  Potency: inactive
[7]
  Potency: inactive
[3]
  Potency: inactive
[9]
  Potency: inactive

## CN(C)N=Nc1nc[nH]c1C(N)=O
[1]
  Potency: 1.87 µM (active)
[11]
  Potency: inactive
[8]
  Potency: 2.64 µM (active)
[3]
  Potency: inactive
[9]
  Potency: inactive
[10]
  Potency: inactive

## CN(CC=CC#CC(C)(C)C)Cc1cccc2ccccc12
[1]
  Potency: inactive
[5]
  Potency: inactive
[6]
  Potency: inactive
[7]
  Potency: inactive
[4]
  Potency: inactive
[9]
  Potency: inactive
[10]
  Potency: inactive

## CCc1cc(-c2n[nH]c(C)c2-c2ccc3c(c2)OCCO3)c(O)cc1O
[1]
  Potency: 9.35 µM (active)
[2]
  Potency: 6.62 µM (active)
[11]
  Potency: 7.43 µM (active)
[8]
  Potency: 10.5 µM (active)
[3]
  Potency: 4.69 µM (active)
[4]
  Potency: 11.8 µM (active)
[9]
  Potency: 14.8 µM (active)

## CC(C)N(CCCNC(=O)Nc1ccc(C(C)(C)C)cc1)C[C@H]1O[C@@H](n2cc(Br)c3c(N)ncnc32)[C@H](O)[C@H]1O
[1]
  Potency: inactive
[5]
  Potency: inactive
[7]
  Potency: 24.3 µM (active)
[3]
  Potency: inactive
[4]
  Potency: inactive
[10]
  Potency: 24.1 µM (active)
